Assay results taken from PMC12864922, “TDP-43 directly inhibits mRNA accumulation in neurites through modulation of mRNA stability”.
The full ranking holds about 9,900 sequences; the median of “r (bound/input frequency ratio)” is about 0.7, and the highest 2% start at about 6.5. For the sample, the highest values were picked, then their nearest neighbours and some sequences at random.

B1: ENSMUSG00000061578.1192|Ksr2 (ssRNA)
RNA: GGGAGUUCUACAGUCCGACGAUCGCUUCGAUAUCCGCAUGCUAUGUCUGCUUUUGUUUCUCCACCAUGCCCCCUGCCACCUCUUCUGACAGUGCUCAGAUUUAUCAGCCACCUGACCCACAGACCCAUAUGGACACACUAGAAAGCCCAUCCUAGGUCUUUCCAUGGUCUCUCACACCCCUGUCCCCGUCCCCUCCACCCCCCGGCAGCAUGCUUCACUCUAUGAAUGAGCCGCUGGGAUAUUGACAUGGAGAUGUGUUGAUGGAAAAAGCCUCCACACCCAACAUAACUCUCCAGAGAGAUACUCUUGCGGUCGCACUAGUGUGGAAUUCUCGGGUGUCAAGG
B2: ENSMUSG00000031028.410|Tub|118:122;252:256 (ssRNA)
RNA: GGGAGUUCUACAGUCCGACGAUCGCUUCGAUAUCCGCAUGCUAAGAUCCCUUACCCCUCAUCCCCUCUUCUUUUUGGUCCUUGGCUGGGUAGCAAAUUGGUGAGAAGAGCAGCCUAGUCUGUAAGAGUGCAGGGCAGCUGGAACCUUAGGCAGCUCCUCUCAUACCUACCGGCUCCACACCCUAACACUCUCCACCCUCUGCUCCAAACCAGUUCUUCUGCAGAGUGGUGAUGUUAGCUUCCCCAGCUCCUCUCCAAGUCUAGCUUUUUCUGUCCUUCUGGCUCCAAGGUGCUCACACACUGUCUCUUGCGGUCGCACUAGUGUGGAAUUCUCGGGUGUCAAGG
B3: ENSMUSG00000022095.49|Fam160b2 (ssRNA)
RNA: GGGAGUUCUACAGUCCGACGAUCGCUUCGAUAUCCGCAUGCUACCUUUUAGAGGAGCUAGAGGAUGGCCAGUGAGCGCCUAGAUGCUGCCCUGCAUGUGUUGCGUGACUAUCUCUGCUAUAUUGUGACCAGGGCCACAACAUGAGACAACUCCAGGGGCCAGGGAGAUGAACUGCUGUCUUUGAGGCUGGCUAAAAAAACAAUCCAGUCCAGAGAGAUGGGGAGGGGGGGAGCAAGAACCCUGUCUGUUACAUUAGGUAUCAUGGAAGCUGCUAAGACUCGGCAGGUUUCUCCGAGGCUUCACCUCUUGCGGUCGCACUAGUGUGGAAUUCUCGGGUGUCAAGG
B4: ENSMUSG00000029636.83|Wasf3|141:145 (ssRNA)
RNA: GGGAGUUCUACAGUCCGACGAUCGCUUCGAUAUCCGCAUGCUAACCAGUGGGUGAUACGUUUUCCUGUUUCUUCCCUUUGCAAAUUGAAUUCCAGGUAGAUAUGGUUGUAGAGGGGAAAGUUUAACAAAUCAGAAUGAAAUGUUUGUCUGUUUGCACACUGGGCCUGGUGGCCUCCAAGGAAAACACAACGAUCGUUUGCUUUCUCUAUCUUGGCGCUUGCAACCGAGAGCGGCCAUUUUUAUGAGGGGAGCCCUGUGGGUACUCAUGUGGAAAGUGCCCACUGACUUUGGCAGAUGGAGUUCCUCUUGCGGUCGCACUAGUGUGGAAUUCUCGGGUGUCAAGG
B5: ENSMUSG00000004113.216|Cacna1b (ssRNA)
RNA: GGGAGUUCUACAGUCCGACGAUCGCUUCGAUAUCCGCAUGCUAGUCUUAGGGACAUUGACAGUGUCCAUCAGCAUGUCAGAGAAGCAGCUGUAGUGCCCGUGUUUCUCCCUGAGUCAUGGGUUCUGAAGAAGCCAGAGCGGCACAAUGCGUGCUUGCAUGAGGCACUUUCAGCCUUUUUAAAUCUGACUCUCAGGGAUGGGAUGCCUGCCAAGUAGGGUGUAAUCUCUGUUGUGUUUUUAAAACAACAACAACAAAAUAAAACAAAAAAAAAAAACCUAGUAUUCACUGGAUGCUGAAGAGUGCUCUUGCGGUCGCACUAGUGUGGAAUUCUCGGGUGUCAAGG
B6: ENSMUSG00000035279.61|Ssc5d|92:97;148:152;163:167 (ssRNA)
RNA: GGGAGUUCUACAGUCCGACGAUCGCUUCGAUAUCCGCAUGCUAUAAAGAGGCUAGCAGAGGUGGCCUGGCCCCCCAGCACUCCUGUGCCCAUGACCACCACCACAGAGGAGGAGGAGAGGCCUCUGAGGGGAGAACACACACCCACUCUGAAAUUCACGGUGCUUAAGAUACUCUUAAACAAAAGCCAACCAUACUACAAUCGAACACACGGUGUUGUUACUGGGGAGCAGGGGCUCUGGAGGGACAGAAUUACAAUGCUGAUCCUAACUUGUCAAUGCCAUCUGUGAUGGCGUUGGAGAUCACUCUUGCGGUCGCACUAGUGUGGAAUUCUCGGGUGUCAAGG
B7: ENSMUSG00000031028.6|Tub (ssRNA)
RNA: GGGAGUUCUACAGUCCGACGAUCGCUUCGAUAUCCGCAUGCUAUAGCAGAAGAUGUGUUCACCAUGGAUUACAACUACCCACUGUGUGCACUGCAGGCCUUUGCCAUUGCUCUGUCCAGCUUUGACAGCAAGCUGGCCUGCGAGUAGAGGCCCCCCACUGCCUUUAGGUGGCCCAGUCCGGAGUGGAGCUUGCCUGCCUGCCAAGACAGCCCUGCCUACCCUCUGUUCAUAGGCCCUCUAUGGGCUUUCUGGCCUUACCAACCAGAGACUGGCUGCUCUGCCUCUGCUGCUGAAGCAGGGGGGCUCUUGCGGUCGCACUAGUGUGGAAUUCUCGGGUGUCAAGG
B8: ENSMUSG00000058297.454|Spock2 (ssRNA)
RNA: GGGAGUUCUACAGUCCGACGAUCGCUUCGAUAUCCGCAUGCUAUCAGGAGCAAGGUCACACAGGUCAGAUUAUUGUCGGUCCUGCGGGCCUCAUCCUUGAAUAAGCUGCCUGCCCAGUUCCUCCAUCCGUGUUCCUGCCUGCUCCCGUUCCCUUGUUGCGGGCAGGAGAGGUAGGGCUGUGUUGGAAAGAGUUCAACCAAAUUACGGCAGCACCACAUCUUGCCGAGCCCUGGAGCUGCCCUACUAAGAGCCUCCUUAGCCCUGGGUGCUGGGAAGGAUGGUGUACGUUGGGGAAGUUUGAGGCUCUUGCGGUCGCACUAGUGUGGAAUUCUCGGGUGUCAAGG

molecular target: TDP-43 (Homo sapiens, UniProt Q13148 1-414); assay: RNA Bind-n-Seq with designed 260-mer pool; 25 mM Tris-HCl, 150 mM KCl, 3 mM MgCl2, BSA (printed 500 mg/mL), 20 units/mL SUPERase IN; pH not stated; 500 nM RNA pool, 1 h, 4 C; TDP-43 5, 50, 500 nM; high values mean tight binding; details: protein: recombinant; tags: SBP (GST cleaved off with PreScission; pGEX-GST-SBP)
Outline: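 Recombinant SBP-tagged TDP-43 at 5, 50 or 500 nM was captured on streptavidin beads, then incubated 1 h at 4 °C with 500 nM of an in vitro-transcribed 260-nt 3′ UTR oligo pool in 25 mM Tris-HCl, 150 mM KCl, 3 mM MgCl2, BSA and SUPERase IN. Bound RNA was washed, eluted with biotin, reverse transcribed, PCR-amplified and sequenced. Binding is R, each oligo's mapped-read-normalized abundance in the bound sample divided by its abundance in input. Duplicates used two independent protein batches.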

Sequence of TDP-43 (Q13148 whole entry): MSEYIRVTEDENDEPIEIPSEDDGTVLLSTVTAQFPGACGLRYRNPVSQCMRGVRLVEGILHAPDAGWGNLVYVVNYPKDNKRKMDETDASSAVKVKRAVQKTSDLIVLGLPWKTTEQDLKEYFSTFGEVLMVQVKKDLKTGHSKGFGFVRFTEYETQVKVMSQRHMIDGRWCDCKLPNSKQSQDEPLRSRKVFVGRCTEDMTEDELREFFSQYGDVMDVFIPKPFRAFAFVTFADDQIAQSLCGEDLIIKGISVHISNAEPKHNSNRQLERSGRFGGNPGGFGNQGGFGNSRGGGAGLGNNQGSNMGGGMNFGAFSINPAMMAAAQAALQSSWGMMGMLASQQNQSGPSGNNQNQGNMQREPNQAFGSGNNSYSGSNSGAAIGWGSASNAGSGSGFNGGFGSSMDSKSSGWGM

| Binder | binding signal |
| --- | --- |
| B1 | 1.3 R (bound/input frequency ratio) |
| B2 | 2.59 R (bound/input frequency ratio) |
| B3 | 1.16 R (bound/input frequency ratio) |
| B4 | 1.97 R (bound/input frequency ratio) |
| B5 | 1.66 R (bound/input frequency ratio) |
| B6 | 0.434 R (bound/input frequency ratio) |
| B7 | 0.331 R (bound/input frequency ratio) |
| B8 | 0.419 R (bound/input frequency ratio) |
